In all, about 1,600 compounds went through this assay and about 1,100 (69%) were called active. The set was probably picked from earlier hits. Only a sample is shown. Entries with a potency or affinity are not part of this list. Results filed as inconclusive are left out. Unmarked numbers belong to inactive results.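 The calls were made as follows: active = signal drop with fitted half-maximal concentration no higher than twice the top valid tested concentration; inconclusive = flat curve with 30 to 70% signal loss, or poor fit; inactive = the rest, including signal rises and flat curves within 30%.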
Assay: loss of viability in HepG2 cells – cell-based, CellTiter-Glo, cherry-picked, cytotoxicity control for Shn3 inhibitor project, dose response (AID 624134);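 also: 0% = median of neutral control wells and -100% = median of positive control wells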
Conditions: CellTiter-Glo ATP luminescence, 48 h; series mostly up to 35 µM; activity change, negative = cytotoxicity: at the top concentration

SMILES | activity change, negative = cytotoxicity
CCCCC[C@H]1CN(Cc2ccc(OC)cc2)C(=O)[C@@H]1CC(=O)NCc1ccccc1 | -12.3%
Cc1ccc(CS(=O)(=O)c2ncc(Cl)c(C(=O)Nc3nnc(C)s3)n2)cc1 | -16%
CSc1nnc(NC(=O)c2nc(S(=O)(=O)Cc3ccccc3F)ncc2Cl)s1 | -11%
CCn1c(=O)c(C(=O)Nc2nc3ccccc3[nH]2)c(O)c2ccccc21 | 1.78%
CCOC(=O)Cn1c(S(=O)(=O)Cc2ccccc2Cl)nc(-c2ccccc2)c1-c1ccccc1 | -12.6%
CCOC(=O)Cn1c(=O)c(-c2cc(Br)ccc2N)nc2ccccc21 | -8.59%
CCOC(=O)c1c(C)[nH]c(C)c1C(=O)CSc1nc2ccccc2c(=O)n1-c1ccc(CC)cc1 | -19.7%
CCOC(=O)c1cccc(NC2c3ccccc3C(=O)N2Cc2ccco2)c1 (stereo not given) | -2.92%
CSc1nnc(-c2ccco2)n1-c1ccccc1 | 0.586%
CCC(C)c1ccc(S(=O)(=O)N2CCN(C(=O)c3ccc(Cl)c(S(=O)(=O)N4CCOCC4)c3)CC2)cc1 (stereo not given) | -13.9%
CCCCCCC#Cc1ccc2c(c1)COc1c3ccccc3nn1-2 | -0.219%
O=C(O)C1(Nc2ccccc2Cl)CCCC1 | -3.18%
Cc1ccn2cc(-c3ccc(O)c(O)c3)nc2c1 | 0.075%
Cc1ccc(-c2cn3cc(C)ccc3n2)cc1 | -9.81%
COC(=O)C12OCC34C(CC5C(C)=C(O)C(=O)CC5(C)C3C(O)C1O)OC(=O)C(OC(=O)C=C(C)C)C24 (stereo not given) | 0.417%
O=C(NCCCn1ccnc1)C(=O)NCC1OCCCN1S(=O)(=O)c1ccccc1 (stereo not given) | 3.35%
CC(C)c1c(O)c2c(n(-c3ccccc3)c1=O)CCCC2 | 5.24%
Cc1ccc(NC(=O)c2cc3ccccc3oc2=O)cc1S(=O)(=O)N(C)C | -2.4%
O=C1CCc2cccc(O)c2N1 | 3.06%
Cc1ccc(Cn2ccc(NC(=O)c3nn(C)cc3[N+](=O)[O-])n2)cc1 | -12.5%
Cc1ccc(C(=O)Nc2cnc3ccccc3c2)cc1 | -4.82%
COC(=O)c1ccccc1NC(=S)N(Cc1ccc2c(c1)OCO2)Cc1cc2cc(OC)ccc2[nH]c1=O | -10.8%
CC(C)c1nnc(NC(=O)c2nc(S(=O)(=O)Cc3ccc(F)cc3)ncc2Cl)s1 | -7.09%
COCc1nn2c(N)c(C#N)cnc2c1-c1ccccc1 | 0.007%

SMILES | activity change, negative = cytotoxicity
C=CCOc1nc2c(c(=O)n(C)c(=O)n2C)n1Cc1ccc(Cl)cc1 | -6.18%
COc1ccc(CCNC(=O)CCC(=O)N2CCOc3ccc(Cl)cc32)cc1OC | -4.82%
CCOC(=O)N1CCN(CC(c2ccccc2)c2ccccc2)CC1 | -2.51%
COc1ccccc1NC(=O)Cn1cc(C(=O)C2CC2)c2ccccc21 | -17.6%
CCC(CC)CN1C(N(C)C)=NC[C@@H]1CC(C)C | -2.51%
CCOC(=O)C1CCCN(S(=O)(=O)c2ccc(S(=O)(=O)N3CCCC3)cc2)C1 (stereo not given) | -6.66%
CN(CC(=O)NCc1ccc2c(c1)OCO2)S(=O)(=O)c1ccc(Br)s1 | 11.1%
Cc1cccc(CCN2C(N(C)C)=NC[C@@H]2CC(C)C)c1 | -11.9%
O=C1C=C(N2CCOCC2)c2ccccc2C1=O | -0.716%
COc1cc(OC)c(OC)cc1/C=C1\CC(C)C/C(=C\c2cc(OC)c(OC)cc2OC)C1=O (stereo not given) | 9.81%
Cc1ccc(C)c(S(=O)(=O)Nc2ccc(-n3cnnn3)cc2)c1 | -0.783%
CC1(Cc2ccc(OC(F)(F)F)cc2)C(=O)Nc2c(Cl)ccc(Cl)c21 (stereo not given) | -0.472%
Cc1nn(Cc2c(Cl)cccc2Cl)c(C)c1NC(=O)c1cn(-c2ccccc2)nc1-c1ccccc1 | -1.4%
Cc1nn(Cc2noc(C(=O)NC3CCC(C)CC3)n2)c(C)c1Br (stereo not given) | -0.596%
CCOC(=O)CC1CCCCN1C(=O)c1cc(COc2cccc3cnccc23)on1 (stereo not given) | -18.8%
OC(c1ccccc1)C(O)C(c1ccccc1)N1CCCCC1 (stereo not given) | -8.45%
CCCOc1ccc2oc(=O)c3c(c2c1)CCCN3C(=O)CN1CCN(c2ncccn2)CC1 | -4.39%
OCCCNc1nccc(-c2cc(Nc3cccc(Cl)c3)ncn2)n1 | -12%
OCCCNc1cc(-c2ccnc(Nc3cccc(Cl)c3)n2)ccn1 | -19%
COc1ccc(OC)c(C(c2nnnn2Cc2ccccc2)N2CCN(C3CCCCC3)CC2)c1 (stereo not given) | -9.05%
O=S(=O)(c1ccc(Cl)cc1)n1ccc2cccnc21 | 0.483%
Cc1sc2ncnc(N3CCN(S(=O)(=O)c4ccccc4)CC3)c2c1C | -22.3%
O=C(CN1C(=O)C2CCCCC2C1=O)NC1CCCc2ccccc21 (stereo not given) | -0.197%
CCc1ccc(-n2c(O)c(C=NCCN(CC)CC)c(=O)[nH]c2=O)cc1 | -6.43%

SMILES | activity change, negative = cytotoxicity
CC(C)c1nnc(NC(=O)c2nc(S(=O)(=O)Cc3ccccc3)ncc2Cl)s1 | -6.87%
O=C1CC(c2ccccc2)CC(O)=C1C=Nc1cccc(Cl)c1 (stereo not given) | -7.86%
CC(=O)N1CCN(C(=O)CCc2cc(C(C)(C)C)c(O)c(C(C)(C)C)c2)CC1 | -8.85%
COC(=O)[C@@]12CCCCN1[C@H](c1ccc(SC3CCCCC3)c(OC)c1)[C@@H]1C(=O)N(C)C(=O)[C@@H]12 | -9.78%
CSc1nnc(NC(=O)c2nc(S(=O)(=O)Cc3cccc(C)c3)ncc2Cl)s1 | -2.96%
CCSc1nnc(NC(=O)c2nc(S(=O)(=O)Cc3ccc(F)cc3)ncc2Cl)s1 | -8.21%
Cc1ccc(CS(=O)(=O)c2ncc(Cl)c(C(=O)Nc3nnc(C(C)C)s3)n2)cc1 | -10.4%
CC(C)(C)[C@@H]1COC(=O)[C@@H](NC(=O)OCC2c3ccccc3-c3ccccc32)C/C=C\C[C@@H](CC(=O)NCCO)C(=O)N1 | -18.4%
C[C@H]1COC(=O)[C@H](NC(=O)OCC2c3ccccc3-c3ccccc32)C/C=C\C[C@H](CC(=O)N(CCO)Cc2ccccc2)C(=O)N1 | -2.09%
O=C(CN1C(=O)c2ccccc2S1(=O)=O)c1ccc2c(c1)OCCCO2 | 4.26%
COC(=O)[C@@]12CCCN1[C@H](c1ccc(-c3ccc(OC)cc3)cc1)[C@@H]1C(=O)N(C)C(=O)[C@@H]12 | -1.78%
O=C1/C(=C/c2ccccn2)SC(=S)N1Nc1ncc(C(F)(F)F)cc1Cl | -1.16%
COc1cc(NC(=O)COc2cccc3c2OC(C)(C)C3)cc(OC)c1OC | -10.7%
CCOC(=O)c1c(C)[nH]c(C(=O)COC(=O)[C@H](C)N2C(=O)C3CCCCC3C2=O)c1C (stereo not given in full) | -1.04%
CCOc1ccc(NS(=O)(=O)c2cc(C(=O)NCCN3CCOCC3)ccc2C)cc1 | -2.87%
Cc1c(C(=O)N(Cc2cccc(Br)c2)C2CCS(=O)(=O)C2)oc2ccccc12 (stereo not given) | -1.47%
CC1CCN(C(=O)c2ccc(N3C(=O)C4CCC(C)CC4C3=O)cc2)CC1 (stereo not given) | 3.34%
Cc1c(CCOC(=O)CC23CC4CC(CC(C4)C2)C3)sc[n+]1CC(=O)c1ccc(Br)cc1 | -13.8%
COc1ccccc1-n1cc([C@@H]2C[C@H]3CN(c4ccccc4)C(=O)[C@]34CCCN24)cn1 | -18.9%
O=C(NNc1ccccc1)C(=O)NNS(=O)(=O)c1ccc(CCCl)cc1 | -6.66%
O=C(CN1C(=O)c2ccccc2S1(=O)=O)c1ccc(Cl)cc1Cl | -5.75%
NC(=O)NC(CC(=O)NCCc1ccccn1)c1ccccc1Cl (stereo not given) | -2.86%
CC1(C)CC(=O)c2c(nc(SCC(=O)Nc3nsc(-c4ccccc4)n3)c(C#N)c2-c2ccccc2)C1 | -5.76%
CNS(=O)(=O)c1cccc(C(=O)OCc2cc(C(C)=O)ccc2OC)c1 | 0.463%

SMILES | activity change, negative = cytotoxicity
CCN1C(=O)[C@H]2[C@@H](c3ccc(-c4ccc(OC)cc4)cc3)N3CCC[C@@]3(C(=O)OC)[C@H]2C1=O | -3.76%
Cc1ccc(S(=O)(=O)CCC(=O)OCC(=O)Nc2cc(S(=O)(=O)N3CCOCC3)ccc2C)cc1 | 3.15%
CNC(=O)c1nnsc1S(=O)c1ccc(Cl)cc1 (stereo not given) | -3.14% [at 16 µM]
COCCn1c(SCC(=O)/C=C2\N(C)c3ccccc3C2(C)C)nnc1-c1ccncc1 | -22%
O=C1NCCOC(=O)[C@@H](Cc2ccc(F)cc2)CC/C=C/C[C@@H]1CC(=O)N(CCO)Cc1ccccc1 | -6.06%
COc1c(CC=C(C)C)cc(C2CC(=O)c3c(O)cc(O)cc3O2)cc1CC=C(C)C (stereo not given) | -9.16%
Cc1cc(=O)oc2c3c(cc(OCC(=O)Nc4ccc(CCO)cc4)c12)OC(C)(C)CC3 | -4.82%
O=C(Nc1cc(F)ccc1F)N1CCN(c2ccnc3cc(Cl)ccc23)CC1 | -17%
COc1ccccc1-n1ccnc(SCC(=O)NCc2ccccc2Cl)c1=O | -8.69%
Cc1ccc(S(=O)(=O)NCCc2cc3ccc(C)cc3[nH]c2=O)cc1 | -9.09%
CC[C@H](C)C(=O)O[C@H]1C[C@@H](C)C=C2C=C[C@H](C)[C@H](CC[C@@H]3C[C@@H](O)CC(=O)O3)[C@H]21 | -15.4%
COc1ccc(S(=O)(=O)N2CCN(c3cc(-c4ccccc4)nc4ncnn34)CC2)cc1 | 5.43%
O=C(CSc1ccccn1)Nc1nonc1[N+](=O)[O-] | -17.3%
C=CC[C@H](CC(=O)N(CCO)Cc1ccccc1)C(=O)NC[C@H](OC(=O)[C@@H](CC=C)Cc1ccc(F)cc1)c1ccccc1 | -4.46%
C=CCC[C@H](Cc1ccc(F)cc1)C(=O)OC[C@H](Cc1c[nH]c2ccccc12)NC(=O)[C@H](CC=C)CC(=O)N(CCO)Cc1ccccc1 | -9.68%
C=CCOc1nc2c(c(=O)n(C)c(=O)n2C)n1Cc1ccc(Cl)cc1Cl | -2.85%
O=C(COC(=O)/C=C/c1ccc(OC(F)F)cc1)Nc1ccc2[nH]c(=O)[nH]c2c1 | 4.55%
C[C@]12CC[C@H](O)CC1=CCC1C2CC[C@@]2(C)C1CCC21OCCO1 (stereo not given in full) | -14.2%
Cc1csc(=O)n1CC(=O)OCC(=O)c1c(N)n(C)c(=O)n(C)c1=O | -7.39%
CS(=O)(=O)c1nc(-c2ccc(Br)cc2)cc(-c2ccccc2)c1C#N | -44%
Cc1ccc2c(c1)c(C1=c3ccccc3=NC1=O)c(O)n2C | -17.2%
CCCCN1CC(COCc2ccccc2)Oc2cccc(Oc3ccc(C)cc3)c2S1(=O)=O (stereo not given) | -11.8%
COc1ccc2c(c1OC)C(=O)N1c3ccccc3C(=O)N(c3ccccc3F)C21 (stereo not given) | -5.72%

— PubChem BioAssay AID624134 (Broad Institute, 2012)
